Results from PubChem BioAssay (NCATS).
Results filed as inconclusive are left out. Where a call stands in place of a potency, no number is given. Activity calls are given as the source filed them. Calls come from the whole dose curve; as a rule, active = well fitted cell-killing curve with a large enough effect; inconclusive = small, poorly fitted or top-dose-only effect; inactive = flat fitted curve, though single readings scatter.

Experiment: Cell Viability - LYMP2-023 (AID 975);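 note: cellular ATP measured by luciferase luminescence as viability proxy; nearly all actives have a fitted effect of over 55% in size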
Conditions: LYMP2-023 lymphoblastoid cell viability; series mostly up to 92.2 µM
In short: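 Concentration-dependent drop in intracellular ATP measures acute cytotoxicity in a human lymphoblastoid line treated for 24 hours in complete culture medium. AC50 values are taken from Hill-equation fits of qHTS data.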

Q: Which outcome does the source give for `C=C(C)[C@H]1CC=C(C)C(=O)C1` here?
A: The outcome was “inactive”.

Q: Which outcome does the source give for `C=CC(C)(O)CCC=C(C)C` (stereo not drawn) here?
A: Its outcome is “inactive”.

Q: Which outcome does the source give for `COS(C)(=O)=O` here?
A: The outcome was “inactive”.

Experiment: Cell Viability - LYMP2-025 (AID 976)
Conditions: LYMP2-025 lymphoblastoid cell viability; series mostly up to 92.2 µM
In short: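 In qHTS format, LYMP2-025 lymphoblastoid cells in complete culture medium received compound for 24 hr; ATP-based CellTiter-Glo signal gave viability, with AC50 derived by Hill equation.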

Q: Which outcome does the source give for `C=C(C)[C@H]1CC=C(C)C(=O)C1` here?
A: Its outcome is “inactive”.

Q: With `C=CC(C)(O)CCC=C(C)C` (stereo not drawn) as the compound, how does the outcome read?
A: The outcome was “inactive”.

Q: Which outcome does the source give for `COS(C)(=O)=O` here?
A: The outcome was “inactive”.

Experiment: Cell Viability - LYMP2-002 (AID 977)
Conditions: LYMP2-002 lymphoblastoid cell viability, qHTS; series mostly up to 92.2 µM
In short: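 Cytotoxicity is scored as concentration-dependent loss of cellular ATP in a human lymphoblastoid line after 24 hr compound treatment at 37 C. AC50 is obtained by modelling concentration-response data with the Hill equation.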

Q: With `C=C(C)[C@H]1CC=C(C)C(=O)C1` as the compound, how does the outcome read?
A: Its outcome is “inactive”.

Q: Which outcome does the source give for `C=CC(C)(O)CCC=C(C)C` (stereo not drawn) here?
A: The outcome was “inactive”.

Q: With `COS(C)(=O)=O` as the compound, how does the outcome read?
A: Its outcome is “inactive”.

Experiment: Cell Viability - LYMP2-006 (AID 978); note: nearly all actives have a fitted effect of over 60% in size
Conditions: LYMP2-006 lymphoblastoid cell viability, qHTS; series mostly up to 92.2 µM
In short: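 Potency values are Hill-fit AC50s for decreases in intracellular ATP (CellTiter-Glo luminescence). LYMP2-006 lymphoblastoid cells, 2500 per well, were exposed to compound in complete culture medium for 24 hr at 37 C.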

Q: Which outcome does the source give for `C=C(C)[C@H]1CC=C(C)C(=O)C1` here?
A: The outcome was “inactive”.

Q: For `C=CC(C)(O)CCC=C(C)C` (stereo not drawn), which outcome is on record?
A: The outcome was “inactive”.

Q: For `COS(C)(=O)=O`, which outcome is on record?
A: The outcome was “inactive”.

Experiment: Cell Viability - LYMP2-007 (AID 979);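 note: cells exposed to compound for 24 h before reading; nearly all actives have a fitted effect of over 60% in size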
Conditions: LYMP2-007 lymphoblastoid cell viability; series mostly up to 92.2 µM
In short: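 Acute toxicity is scored as a concentration-dependent fall in intracellular ATP in human lymphoblastoid cells treated 24 hr at 37 C, measured by luciferase luminescence; Hill-equation modelling yields AC50.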

Q: Which outcome does the source give for `C=C(C)[C@H]1CC=C(C)C(=O)C1` here?
A: The outcome was “inactive”.

Q: For `C=CC(C)(O)CCC=C(C)C` (stereo not drawn), which outcome is on record?
A: The outcome was “inactive”.

Q: For `COS(C)(=O)=O`, which outcome is on record?
A: The outcome was “inactive”.

Experiment: Cell Viability - LYMP2-008 (AID 980); note: nearly all actives have a fitted effect of over 60% in size
Conditions: LYMP2-008 lymphoblastoid cell viability, qHTS; series mostly up to 92.2 µM
In short: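 Acute cytotoxicity is scored as concentration-dependent loss of cellular ATP in a human lymphoblastoid line after 24 hr treatment at 37 C. ATP is quantified by luciferase luminescence.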

Q: For `C=C(C)[C@H]1CC=C(C)C(=O)C1`, which outcome is on record?
A: Its outcome is “inactive”.

Q: For `C=CC(C)(O)CCC=C(C)C` (stereo not drawn), which outcome is on record?
A: The outcome was “inactive”.

Q: With `COS(C)(=O)=O` as the compound, how does the outcome read?
A: The outcome was “inactive”.

Experiment: Cell Viability - LYMP2-010 (AID 981); note: nearly all actives have a fitted effect of over 55% in size
Conditions: LYMP2-010 lymphoblastoid cell viability, qHTS; series mostly up to 92.2 µM
In short: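 Acute toxicity is scored as a concentration-dependent loss of cellular ATP in human lymphoblastoid cells after 24 hr compound exposure in complete medium. Tetraoctylammonium bromide is the positive control.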

Q: With `C=C(C)[C@H]1CC=C(C)C(=O)C1` as the compound, how does the outcome read?
A: Its outcome is “inactive”.

Q: With `C=CC(C)(O)CCC=C(C)C` (stereo not drawn) as the compound, how does the outcome read?
A: Its outcome is “inactive”.

Q: With `COS(C)(=O)=O` as the compound, how does the outcome read?
A: The outcome was “inactive”.

Experiment: Cell Viability - LYMP2-012 (AID 982);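 note: cellular ATP by luciferase luminescence where a drop means cytotoxicity; cells exposed to compound for one day before reading; nearly all actives have a fitted effect of over 55% in size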
Conditions: LYMP2-012 lymphoblastoid cell viability qHTS; series mostly up to 92.2 µM

Q: For `C=C(C)[C@H]1CC=C(C)C(=O)C1`, which outcome is on record?
A: The outcome was “inactive”.

Q: For `C=CC(C)(O)CCC=C(C)C` (stereo not drawn), which outcome is on record?
A: Its outcome is “inactive”.

Q: For `COS(C)(=O)=O`, which outcome is on record?
A: The outcome was “inactive”.

Experiment: Cell Viability - LYMP2-014 (AID 983); note: nearly all actives have a fitted effect of over 50% in size
Conditions: LYMP2-014 lymphoblastoid cells, viability qHTS; series mostly up to 92.2 µM
In short: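 Decrease in intracellular ATP after 24 hr treatment at 37 C, measured by luciferase luminescence, indicated cytotoxicity. Concentration-response data were fitted with the standard Hill equation to give AC50.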

Q: With `C=C(C)[C@H]1CC=C(C)C(=O)C1` as the compound, how does the outcome read?
A: Its outcome is “inactive”.

Q: Which outcome does the source give for `C=CC(C)(O)CCC=C(C)C` (stereo not drawn) here?
A: The outcome was “inactive”.

Q: For `COS(C)(=O)=O`, which outcome is on record?
A: Its outcome is “inactive”.

Experiment: Cell Viability - LYMP2-016 (AID 984); note: nearly all actives have a fitted effect of over 55% in size
Conditions: LYMP2-016 lymphoblastoid cell viability, qHTS; series mostly up to 92.2 µM
In short: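 Cytotoxicity was scored by luminescent ATP content (CellTiter-Glo) after 24 h compound exposure at 37 C of a human lymphoblastoid line at 2500 cells/well. Concentration-response data were fitted to the Hill equation for AC50.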

Q: For `C=C(C)[C@H]1CC=C(C)C(=O)C1`, which outcome is on record?
A: Its outcome is “inactive”.

Q: For `C=CC(C)(O)CCC=C(C)C` (stereo not drawn), which outcome is on record?
A: Its outcome is “inactive”.

Q: For `COS(C)(=O)=O`, which outcome is on record?
A: Its outcome is “inactive”.

Experiment: Cell Viability - LYMP2-018 (AID 985);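 note: compound exposure lasted 24 hr at 37 °C; nearly all actives have a fitted effect of over 50% in size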
Conditions: LYMP2-018 lymphoblastoid cells, viability (qHTS); series mostly up to 92.2 µM
In short: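 Acute cytotoxicity is scored as a concentration-dependent drop in intracellular ATP after 24 hr exposure of the lymphoblastoid line in complete culture medium, measured by luciferase luminescence. Potency is expressed as AC50 from Hill modelling.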

Q: For `C=C(C)[C@H]1CC=C(C)C(=O)C1`, which outcome is on record?
A: The outcome was “inactive”.

Q: For `C=CC(C)(O)CCC=C(C)C` (stereo not drawn), which outcome is on record?
A: Its outcome is “inactive”.

Q: Which outcome does the source give for `COS(C)(=O)=O` here?
A: Its outcome is “inactive”.

Experiment: Cell Viability - LYMP2-020 (AID 986); note: nearly all actives have a fitted effect of over 55% in size
Conditions: series mostly up to 92.2 µM
In short: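 Acute cytotoxicity in a human lymphoblastoid line is scored as a concentration-dependent fall in cellular ATP after 24 hr at 37 C in complete medium. The positive control is tetraoctylammonium bromide, and potency is given as Hill-fit AC50.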

Q: For `C=C(C)[C@H]1CC=C(C)C(=O)C1`, which outcome is on record?
A: The outcome was “inactive”.

Q: With `C=CC(C)(O)CCC=C(C)C` (stereo not drawn) as the compound, how does the outcome read?
A: Its outcome is “inactive”.

Q: With `COS(C)(=O)=O` as the compound, how does the outcome read?
A: The outcome was “inactive”.

Experiment: Cell Viability - LYMP2-022 (AID 987); note: nearly all actives have a fitted effect of over 55% in size
Conditions: LYMP2-022 lymphoblastoid cell viability; series mostly up to 92.2 µM
In short: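 Acute toxicity in a human lymphoblastoid line is scored as decreased intracellular ATP after 24 hr compound treatment at 37 C. ATP is measured by CellTiter-Glo luminescence; curves are fitted with the Hill equation to give AC50.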

Q: Which outcome does the source give for `C=C(C)[C@H]1CC=C(C)C(=O)C1` here?
A: The outcome was “inactive”.

Q: For `C=CC(C)(O)CCC=C(C)C` (stereo not drawn), which outcome is on record?
A: Its outcome is “inactive”.

Q: Which outcome does the source give for `COS(C)(=O)=O` here?
A: Its outcome is “inactive”.

Experiment: Cell Viability - LYMP2-024 (AID 988); note: nearly all actives have a fitted effect of over 60% in size
Conditions: LYMP2-024 lymphoblastoid cell viability; series mostly up to 92.2 µM
In short: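 Acute toxicity is measured as concentration-dependent loss of intracellular ATP in a human lymphoblastoid line treated 24 hours at 37 C. Luciferase luminescence quantifies ATP; AC50 values come from standard Hill-equation modelling.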

Q: Which outcome does the source give for `C=C(C)[C@H]1CC=C(C)C(=O)C1` here?
A: The outcome was “inactive”.

Q: Which outcome does the source give for `C=CC(C)(O)CCC=C(C)C` (stereo not drawn) here?
A: Its outcome is “inactive”.

Q: With `COS(C)(=O)=O` as the compound, how does the outcome read?
A: Its outcome is “inactive”.

Experiment: Cell Viability - LYMP2-026 (AID 989); note: nearly all actives have a fitted effect of over 50% in size
Conditions: LYMP2-026 lymphoblastoid cell viability, qHTS; series mostly up to 92.2 µM
In short: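 Concentration-dependent loss of intracellular ATP in human lymphoblastoid cells after 24 hr at 37 C, quantified by luciferase luminescence. AC50 derived from standard Hill equation.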

Q: With `C=C(C)[C@H]1CC=C(C)C(=O)C1` as the compound, how does the outcome read?
A: The outcome was “inactive”.

Q: For `C=CC(C)(O)CCC=C(C)C` (stereo not drawn), which outcome is on record?
A: The outcome was “inactive”.

Q: With `COS(C)(=O)=O` as the compound, how does the outcome read?
A: Its outcome is “inactive”.

Experiment: Cell Viability - LYMP1-002 - Assay at 24 hr (AID 993)
Conditions: LYMP1-002 lymphoblastoid cells viability; series mostly up to 92.2 µM
In short: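 qHTS, LYMP1-002 lymphoblastoid, 24 h cpd, 37 C, CellTiter-Glo ATP luminescence; AC50 via Hill eq.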

Q: For `C=C(C)[C@H]1CC=C(C)C(=O)C1`, which outcome is on record?
A: The outcome was “inactive”.

Q: For `C=CC(C)(O)CCC=C(C)C` (stereo not drawn), which outcome is on record?
A: Its outcome is “inactive”.

Q: With `COS(C)(=O)=O` as the compound, how does the outcome read?
A: Its outcome is “inactive”.
